# Laboratory results from PubChem BioAssay AID602125 (The Scripps Research Institute Molecular Screening Center, 2011).
# The campaign covered roughly 1,300 compounds. About 110 (8.5%) were called active. Cut-off read from the data, not from the text of the source: active = inhibition above about 6.5%; inactive = the rest. These entries were drawn from the full list.
# Assay: GFP fluorescence inhibitors and quenchers, artefact control for Rin1-Abl interaction inhibitor project, biochemical (AID 602125);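 note: ABL1-eGFP fusion protein alone without its partner RIN1-SBP; 0% = protein with vehicle and 100% = wells lacking protein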
# Settings: inhibitors/quenchers counterscreen, at 6.75 µM, stronger effect = higher value
row,SMILES,inhibition
1,O=C(COc1ccc(S(=O)(=O)NCCc2ccccc2)cc1)N1CCCC1,-1.34% (inactive)
2,CCc1ccc(CN(C)C(C)C(=O)Nc2ccc(S(=O)(=O)N3CCCC3)cc2)cc1 (stereo not given),-0.29% (inactive)
3,Nc1cc(=O)c2[nH]cnc2[nH]1,0.27% (inactive)
4,Cc1ccc(C(NC(=O)C2CCN(CCOc3ccc(Cl)cc3Cl)CC2)c2ccccn2)cc1 (stereo not given),-1.38% (inactive)
5,C=CCn1c2ccccc2c2nnc(SCc3[nH]c(=O)[nH]c3C(=O)CCCCC(=O)OCC)nc21,0.3% (inactive)
6,CC(OC(=O)c1ccccc1NCCO)C(=O)Nc1ccnn1C(C)C (stereo not given),0.13% (inactive)
7,Cc1c(CC(=O)N2CCN(C(=O)C3COc4ccccc4O3)CC2)c(=O)oc2c(O)c(O)ccc12 (stereo not given),21.4% (active)
8,Cc1ccccc1CN1C[C@@H]2C[C@@H](c3ccc4nsnc4c3)N3CCC[C@@]23C1=O,0.34% (inactive)
9,NS(=O)(=O)c1ccc(CCNC(=O)Nc2ccc(Cl)cc2)cc1,2.08% (inactive)
10,CC(=O)NC(c1cccs1)c1cc(Br)c2cccnc2c1O (stereo not given),4.24% (inactive)
11,CC(=O)Nc1ccc(CN2CCC(Oc3ccc(C(=O)N4CCCC4)cc3)CC2)cc1,-0.82% (inactive)
12,CC(CCO)Nc1nc2c([nH]1)c(=O)n(C)c(=O)n2C (stereo not given),-2.15% (inactive)
13,COCCNC(=O)Nc1ccc2nc(-c3ccco3)c(-c3ccco3)nc2c1,15.8% (active)
14,C#CCOCCOCCOCCNc1nc(N2CCN(C(=O)C(Cc3ccc(O)cc3)n3cc(C(N)CC(C)C)nn3)CC2)nc(N2CCN(C(=O)C(Cc3ccc(O)cc3)n3cc(C(N)C(C)CC)nn3)CC2)n1 (stereo not given),-1.04% (inactive)
15,NC1=CC(=O)C(=O)c2cccnc21,8.89% (active)
16,CCOc1ccc(CNC(=O)C2CCCN(c3nnc(C)c4c(C)n(-c5ccccc5)nc34)C2)cc1 (stereo not given),-0.63% (inactive)
17,Nc1nc2n(n1)C(c1ccco1)CC(c1ccc(Cl)c(Cl)c1)N2 (stereo not given),-3.07% (inactive)
18,O=C(CC1SCCNC1=O)Nc1ccc(Cl)cc1 (stereo not given),0.84% (inactive)
19,O=c1ccc2c(-c3ccccc3S(=O)(=O)O)c3ccc(O)c(O)c3oc-2c1O,60.6% (active)
20,Cc1ccc(-n2c(SCC(=O)NCc3ccc4c(c3)OCO4)nnc2-c2cccnc2)c(C)c1,0.57% (inactive)
21,O=C(NNc1c2ccccc2nc2ccccc12)c1cc2ccccc2cc1O,2.7% (inactive)
22,CCOC(=O)N1CCC(c2cc(=O)n(-c3ccccc3)[nH]2)CC1,-3.53% (inactive)
23,CN(C(=O)c1ccc(NC(=O)Cc2cccc(NC(=O)C3CCN(C(=O)c4ccccc4)CC3)c2)cc1)C1CC1,-0.72% (inactive)
24,O=C(Nc1ccc(S(=O)(=O)Nc2ncccn2)cc1)c1cncc(Br)c1,0.85% (inactive)
25,CCOc1ccc(S(=O)(=O)N2CCCCC2)cc1NC(=O)CN1CCCC1c1cccs1 (stereo not given),-2.43% (inactive)
26,CC(C)CNS(=O)(=O)c1ccc(C(=O)Nc2ccc3c(c2)OCO3)cc1,-1.46% (inactive)
27,COc1cc(C(=S)N2CCOCC2)ccc1O,-0.21% (inactive)
28,CN(Cc1c(F)cccc1Cl)C(=O)CNC(=O)c1ccc2c(c1)OCO2,0% (inactive)

row,SMILES,inhibition
1,CSc1ncnc2c1ncn2CC(=O)C1CCC2C3CCC4=CC(=O)CCC4(C)C3CCC12C (stereo not given),0.43% (inactive)
2,CCOc1ccc(-n2c(SCC(=O)NC3CCS(=O)(=O)C3)nnc2-c2cccnc2)cc1 (stereo not given),-0.86% (inactive)
3,CCCn1c(N)c(C(=O)CSc2nnc(-c3cccnc3)n2-c2ccc(C)cc2C)c(=O)[nH]c1=O,-2.86% (inactive)
4,C=C1c2c(Cl)ccc(O)c2C(O)=C2C(=O)[C@]3(O)C(O)=C(C(N)=O)C(=O)[C@@H](N(C)C)[C@@H]3[C@@H](O)C12 (stereo not given in full),14.2% (active)
5,C[C@@H]1CN([C@H](C)CO)S(=O)(=O)c2ccc(C#C[C@@H](C)O)cc2O[C@@H]1CN(C)Cc1ccc(-c2ccccc2)cc1,-1.52% (inactive)
6,O=C(CNCc1ccco1)Nc1cc(S(=O)(=O)N2CCOCC2)ccc1N1CCCC1,2.49% (inactive)
7,Oc1cccc2cc(-c3ccncc3)cnc12,11.6% (active)
8,O=c1c2c(nc3n1CCCCC3)sc1c(O)cccc12,0.41% (inactive)
9,Cc1nn(-c2ncc(C(F)(F)F)cc2Cl)c(=O)n1-c1ccccc1,-0.58% (inactive)
10,CCc1cc2c(N3CCN(c4nnc(CC)s4)CC3)ncnc2s1,-3.38% (inactive)
11,CCOC(=O)CN(C(=O)COc1nc(C)cc(C)c1C#N)c1ccc(Cl)cc1,-1.77% (inactive)
12,CN(CC(=O)Nc1ccc(F)cc1)CC(=O)Nc1ccc(Cl)c(S(=O)(=O)N2CCOCC2)c1,-1.92% (inactive)
13,COC(=O)c1ccc(COC(=O)C2CCN(S(=O)(=O)c3c(Cl)cccc3Cl)CC2)o1,1.86% (inactive)
14,O=C(Nc1ccc(OC(F)(F)F)cc1)c1ccc2c(c1)no[n+]2[O-],0.62% (inactive)
15,COc1ccc(CNC(=O)c2cc(C(=O)C3CC3)c[nH]2)cc1,0% (inactive)
16,Cc1cc(NC(=O)CSCC(=O)NC(C)c2ccccc2)no1 (stereo not given),0.79% (inactive)
17,O=c1cc(CO)oc(CN2CCC(Cc3ccccc3)CC2)c1O,0.68% (inactive)
18,Cc1ccccc1C(=O)N1CCC(C(=O)Nc2ccc(S(=O)(=O)N(C)C(C)C)cc2)CC1,0.2% (inactive)
19,Cc1cc2ccccc2n1CCNC(=O)COc1ccc2ccccc2c1,0.81% (inactive)
20,Cc1cccc(N(C)C(=O)CN2C(=O)COc3ccc(S(=O)(=O)N4CCCCCC4)cc32)c1,-2.16% (inactive)
21,Oc1c(CN2CCN(c3ccc(F)cc3)CC2)cc(Cl)c2cccnc12,1.29% (inactive)
22,CCOC(=O)N1CCN(C(=O)C2CCN(c3ncnc4c3sc3cccc(F)c34)CC2)CC1,1.39% (inactive)
23,C=CCn1cc(C(=O)NCc2ccc(Cl)cc2)c(=O)c2cc(S(=O)(=O)N(CC)CC)ccc21,-0.53% (inactive)
24,OC[C@@H]1CN(Cc2ccc(Cl)cc2)C[C@H](n2cnc3c(NCc4ccncc4)ncnc32)O1,0.89% (inactive)
25,O=C(c1cn(-c2ccccc2)nc1-c1cc2ccccc2oc1=O)N1CCOCC1,-1.57% (inactive)
26,CCOC(=O)N1CCN(C(=O)C2CCCN(c3ncnc4c3sc3cccc(F)c34)C2)CC1 (stereo not given),0.85% (inactive)
27,CN(C)c1ccc(N/C=C/C(=O)C(F)(F)F)cc1,0.06% (inactive)
